Experiments:
Assay type in all cases: functional
[1] = target: Solute carrier family 2, facilitated glucose transporter member 1 (Homo sapiens) (UniProt P11166); assay: ST_JUDE_LEISH: Cytotoxicity at 2uM final concentration against transgenic Leishmania Mexicana promastigotes LmGLUT1 that are glucose transport deficient and complemented with the human glucose transporter GLUT1. Activity is measured by DNA content using SYBR green in vitro
[2] = target: Hexose transporter 1 (Plasmodium falciparum) (UniProt O97467); assay: ST_JUDE_LEISH: Cytotoxicity at 2uM final concentration against transgenic Leishmania Mexicana promastigotes LmPfHT that are glucose transport deficient and complemented with the Plasmodium falciparum hexose transporter. Activity is measured by DNA content using SYBR green in vitro
[3] = target: Glucose transporter (Leishmania mexicana) (UniProt O61059); assay: ST_JUDE_LEISH: Cytotoxicity at 2uM final concentration against transgenic Leishmania Mexicana promastigotes LmGT2 that are glucose transport deficient and complemented with the L. Mexicana glucose transporter 2. Activity is measured by DNA content using SYBR green in vitro

Solute carrier family 2, facilitated glucose transporter member 1 (Homo sapiens), sequence (P11166 whole entry): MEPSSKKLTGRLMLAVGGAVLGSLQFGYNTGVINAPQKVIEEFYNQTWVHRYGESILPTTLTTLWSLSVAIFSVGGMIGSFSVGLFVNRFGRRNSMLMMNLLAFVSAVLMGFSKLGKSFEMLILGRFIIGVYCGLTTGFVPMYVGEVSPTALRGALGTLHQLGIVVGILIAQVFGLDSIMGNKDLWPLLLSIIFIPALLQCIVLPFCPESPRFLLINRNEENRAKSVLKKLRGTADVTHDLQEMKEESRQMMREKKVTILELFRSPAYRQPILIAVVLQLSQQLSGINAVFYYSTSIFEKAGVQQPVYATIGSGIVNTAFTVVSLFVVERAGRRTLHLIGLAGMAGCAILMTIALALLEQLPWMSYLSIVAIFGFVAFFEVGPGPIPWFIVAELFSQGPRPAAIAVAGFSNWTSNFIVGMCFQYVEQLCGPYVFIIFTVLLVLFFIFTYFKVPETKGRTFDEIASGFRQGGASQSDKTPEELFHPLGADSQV

Row | SMILES | inhibition [1] | inhibition [2] | inhibition [3]
1 | c1ccc(CCNCc2ccc(-c3ccc(CNC4CCN(Cc5ccccc5)CC4)cc3)nc2)cc1 | 5.76% | 11.9% | 4.15%
2 | CCOc1ccccc1C1CCN(CCCCNC(=O)c2ccc(NC(=O)c3ccc(Cl)cc3)cc2)CC1 | 10.6% | 7.51% | 10.8%
3 | CCCCN1CCCN(Cc2cccc(NC(=O)c3ccc(-c4ccccc4)cc3)c2)CC1 | 1.16% | -2.15% | -1.31%
4 | O=C(NC1CC1)c1cnc(N2CCC(COc3cccc(F)c3)CC2)c(Cl)c1 | 1.83% | 2.54% | 0.22%
5 | N#Cc1cccc(C(=O)Nc2ccc(-c3cccc(CN4CCCC4)c3)cc2)c1 | 55.6% | 6.55% | 7.42%
6 | Cc1cccn2c(=O)c3cc(C(=O)NC4CCCCC4)c(=N)n(CCCn4ccnc4)c3nc12 | -2.65% | -2.23% | -4.98%
7 | Cc1cc(C(F)(F)F)cc(-n2ncc(-c3ccc(C(=O)NCc4ccccc4N)cc3)c2N)n1 | 104% | 98.5% | 57.5%
8 | N#Cc1ccnc(-c2ccc(CNC3CCN(CC4Cn5c(=O)ccc6ccc(F)c4c65)CC3)cc2)c1 (stereo unspecified) | 9.83% | 8.44% | 4.88%
9 | O=C1CCCN1CCCNCc1cccc(-c2ccc(-c3nc4cc(C(F)(F)F)ccc4[nH]3)s2)c1 | 4.12% | 3.19% | 4.33%
10 | O=C(Nc1cc(F)cc(-c2cccnc2)c1)c1ccc2c(=O)n(Cc3ccccc3)cnc2c1 | 0.81% | 1.52% | -1.46%
11 | Cn1nccc1C(=O)NCCNCc1cccc(-c2ccc(-c3nc4ccccc4[nH]3)s2)c1 | -0.55% | -0.8% | -1.72%
12 | O=C(NCc1ccc(C(F)(F)F)cc1)c1cccc(-c2nnc(-c3cccc(-c4cncnc4)c3)o2)c1 | 9.91% | 4.62% | 4.68%
13 | COc1ccc(CCn2c(=N)c(C(=O)NC3CCCC3)cc3c(=O)n4ccccc4nc32)cc1 | 7.26% | 9.43% | 5.98%
14 | COC(=O)Cn1c(C2CCN(CC3CCN(C(=O)/C=C/c4ccc(Cl)c(Cl)c4)CC3)CC2)nc2ccccc21 | 3.09% | 0.62% | 2.04%
15 | Nc1nc(N)c2c(ccc3c2ccn3Cc2cccc3ccccc23)n1 | 97.3% | 96% | 88.4%
16 | Cc1ccc(NC(=O)c2c(C)noc2-c2snnc2C)cc1 | 3.24% | 4.05% | 3.02%
17 | O=c1ccc(-c2nc3cc(Cl)c(Cl)cc3n2Cc2ccc(Cl)cc2Cl)c[nH]1 | -0.54% | -0.54% | -0.93%
18 | COc1cc(-c2cc3cc(Cl)c(Cl)cc3[nH]2)ccc1C(=O)NC1CCN(Cc2ccccc2)CC1 | 4.58% | 2.67% | 3.54%
19 | CSc1nc2cc3c(cc2n1C(=O)c1ccc(C)cc1)OCCO3 | 6.31% | 4.48% | 2.89%
20 | CCOC(=O)c1ccc(Nc2cc(Nc3ccc(C(=O)OCC)cc3)nc(C)n2)cc1 | 7.7% | 35.2% | 3.24%
21 | Cc1cc(N2CCCC2)nc(Nc2ccc(NC(=O)c3cccc(F)c3)cc2)n1 | 33.5% | 14.7% | 16.2%
22 | Cc1[nH]c(C)c(-c2ccc(-c3cccc(OC(F)(F)F)c3)nc2)c(=O)c1Cl | -1.57% | 0.86% | -0.63%
23 | CC1CCNc2ccc(Cc3cnc(N)nc3N)cc21 (stereo unspecified) | 2.12% | 1.47% | 2.05%
24 | CCN(CC)CCCN1CCN(C(=O)c2cccc(-c3noc(C(F)(F)F)n3)c2)CC1 | 5.54% | 4.63% | 4%

Row | SMILES | inhibition [1] | inhibition [2] | inhibition [3]
25 | O=C(NCc1ccccc1)Nc1ccc(-c2ccc(-c3nc4cc(C(F)(F)F)ccc4[nH]3)cc2)cc1 | 2.91% | 4.48% | 0.55%
26 | Cc1ccc(NC(=O)NC2CCN(c3ccnc4ccccc34)CC2)cc1 | 1.13% | 1.21% | 2.3%
27 | CCN(CC)C(=O)C1CCCN(c2cc(C)nc(Nc3ccc(Cl)cc3)n2)C1 (stereo unspecified) | 0.86% | 1.03% | 0.51%
28 | COc1ccc(CCON2C(=N)N=C(N)NC2(C)C)cc1OC | 2.04% | 2.62% | 3.2%
29 | O=C(/C=C/c1ccc(Cl)c(Cl)c1)NCCCCCN1CCCC(CNC(=O)Nc2ccc(C(F)(F)F)cc2)C1 (stereo unspecified) | 4.18% | 3.11% | 1.39%
30 | CCn1c(Sc2ccc(C#N)c([N+](=O)[O-])c2)nnc1-c1ccc(Cl)cc1 | 3.57% | 3.08% | 1.39%
31 | CN(C)c1ccc(/N=C2/N/C(=N/c3ccc(N(C)C)cc3)c3ccccc32)cc1 | 4.81% | 6.38% | 3.25%
32 | COc1ccc(-c2cnc(NCc3ccccc3)nc2)cc1CNC1CCN(C)CC1 | -0.17% | 1.06% | -0.94%
33 | O=[N+]([O-])c1ccccc1C=NN=c1cc[nH]c2ccccc12 | -2.55% | 1.68% | -0.01%
34 | COc1ccc(CCNCC(O)c2cccc(Br)c2)c(Cl)c1OC (stereo unspecified) | -3.38% | -1.73% | -3.62%
35 | CCNc1cc(C(=O)N[C@@H](Cc2ccccc2)[C@H](O)CNC(C)(C)CCCC(C)C)cc(N2CCCC2=O)c1 | 2.43% | 1.71% | 3.47%
36 | Fc1ccc(Nc2ccnc3cc(-c4ccc(CNCCN5CCOCC5)o4)ccc23)c(Cl)c1 | 2.04% | 2.02% | 2.34%
37 | COc1ccc(-c2cccc(NC(=O)c3cccc(C#N)c3)c2)cc1CNC(C)C | 9.6% | 8.42% | 5.03%
38 | CSCCC(C(=O)O)N1C(=O)c2ccccc2C1=O (stereo unspecified) | 0.66% | 1.03% | 0.77%
39 | COc1ccc(NS(=O)(=O)c2ccc(C(=O)Nc3ccc(OC(F)(F)F)cc3)cc2)cc1N1CCN(CC2CC2)CC1 | 6.41% | 5.3% | 4.14%
40 | Cc1cc(N[C@@H](Cc2ccccc2)C(=O)NC2CCCC2)nc(Nc2ccccc2)n1 | 7.17% | 7.28% | 2%
41 | O=C(Nc1cccc(-c2cccc(-c3nc4ccccc4[nH]3)c2)c1)Nc1ccc(F)c(F)c1F | 2.74% | 4.36% | 3.88%
42 | CNC(=O)c1ccc2nc(C3CC3)n(CC3CCN(S(=O)(=O)c4cccc(Cl)c4)CC3)c2c1 | 1.69% | 1.44% | 2.49%
43 | Oc1ccc(CCNc2nc(NCCCOc3ccccc3-c3cccnc3)nc(N3CCNCC3)n2)cc1 | 5.04% | 7.86% | 5.99%
44 | CCCC(C)c1ccc(N2C(N)=NC(N)=NC2(C)C)cc1 (stereo unspecified) | 2.85% | 2.75% | 0%
45 | CN(C)c1nc(NCc2ccccc2)nc(N/N=C/c2cc([N+](=O)[O-])ccc2O)n1 | -1.92% | -1.79% | -1.5%
46 | CCCCN1C(=O)C2CC(=O)CC(C3CCCCC3)C2C1=O (stereo unspecified) | 0.97% | 0.42% | 2.77%
47 | COc1ccc(C(F)(F)F)cc1N1CCN(CCCCNC(=O)c2ccc(NC(=O)c3ccc(Cl)cc3)cc2)CC1 | 0.14% | 1.22% | -0.38%
48 | CCCC(C)Nc1nc(C)cc(N[C@@H](CC(C)C)C(=O)NCc2cccc(F)c2)n1 (stereo partly specified) | 4.43% | 5.69% | 3.7%

Row | SMILES | inhibition [1] | inhibition [2] | inhibition [3]
49 | O=C1C(C2CCC(c3ccc(Cl)cc3)CC2)=C2OCC3COC2(O3)c2ccccc21 (stereo unspecified) | 1.13% | 0.99% | -0.99%
50 | COc1ccc2nc(C)cc(NCc3ccc4ccccc4c3)c2c1 | 12.8% | 9.9% | 5.11%
51 | C[C@H](NC(=O)C1CCCC1)C(=O)Nc1ccc(-c2ccc(-c3nc4cc(C(F)(F)F)ccc4[nH]3)cc2)cc1 | 2.17% | 0.76% | -1.28%
52 | COc1ccc(Cn2c(N3CCN(S(=O)(=O)c4ccc(OC)cc4)CC3)nc3c2c(=O)n(CC2CC2)c(=O)n3CC2CC2)cc1 | 0.89% | -0.86% | -1.39%
53 | O=C(N[C@@H](Cc1ccccc1)C(=O)NCCN1CCCCC1)c1ccc(O)c(-c2ccc(Cl)c(Cl)c2)c1 | 1.95% | 3.59% | 0.78%
54 | Cc1cc(-c2cccc(CNC3CCCC3)c2)ccc1S(=O)(=O)NCCN1CCCC1 | 5% | 3.43% | 6.24%
55 | CN1Cc2cc(NC(=O)/C=C/c3ccccc3Cl)ccc2C(C)(C)C1 | 10.7% | 8.21% | 6.98%
56 | CCCCCCN1CCC(NCc2cccc(-n3ccnc3)c2)CC1 | 8.02% | 7.03% | 9.81%
57 | CCC(C)c1ccc(NC(=O)c2ccc(S(=O)(=O)Nc3ccc(OC)c(N4CCN(CC5CC5)CC4)c3)cc2)cc1 (stereo unspecified) | 1.59% | -0.83% | -1.88%
58 | Clc1ccc(Sc2cncnc2N2CCOCC2)cc1 | 3.31% | 1.01% | -0.01%
59 | O=C(Nc1ccccc1O)c1ccc(S(=O)(=O)c2ccc(Cl)cc2)cc1 | 5.52% | 4.67% | 6.69%
60 | CCCCOC(=O)c1ccc(NC(=O)Nc2ccc(Cn3ncc(N4CCCNCC4)c(Cl)c3=O)cc2)cc1 | 9.01% | 10.1% | 7.4%
61 | O=C(/C=C/c1ccc(Cl)c(Cl)c1)NCCCCCN1CCC(NC(=O)Nc2ccc(Cl)cc2Cl)CC1 | -0.07% | -0.77% | -2.38%
62 | CN1CCN(c2ccnc3cc4c(cc23)N(C(=O)Nc2ccc(-c3ccncc3)c3ccccc23)CC4)CC1 | 3.02% | 2.26% | 3.35%
63 | NC1=NC(c2ccccc2)(c2ccccn2)C(=O)N1CCCc1ccccc1 (stereo unspecified) | 6.44% | 2.19% | 1.77%
64 | Cc1cc(CNC(=O)c2ccc(-c3ccc(-c4nc5cc(C(F)(F)F)ccc5[nH]4)s3)cc2)on1 | 4.04% | 3.31% | 1.12%
65 | CSc1ccc(NC(=O)Nc2cc(C)nc3ccccc23)cc1 | 10.3% | 10.8% | 10.3%
66 | CCn1cnc2c(N3CCCC3=O)cc(C(=O)N[C@@H](Cc3ccccc3)[C@H](O)CNC3CCCCC3)cc21 | 2% | 1.91% | 2.63%
67 | CCN(CC)c1ccc(NC(=S)NC2CCN(CCCCCNC(=O)/C=C/c3ccc(Cl)c(Cl)c3)CC2)cc1 | 5.28% | 6.72% | 6.22%
68 | Cc1cc(=NN=Cc2ccc(Cl)cc2)c2ccccc2[nH]1 | 4.28% | 6.86% | 3.97%
69 | COc1ccccc1/C=C/C(=O)N(C)C1CCN(CCCCCNC(=O)/C=C/c2ccc(Cl)c(Cl)c2)C1 (stereo unspecified) | 1.67% | 1.04% | 0.34%
70 | CNC(=O)C(C)N(c1ccc(Cl)cc1)c1nc(C(C)(C)C)cs1 (stereo unspecified) | -1.9% | -2.14% | 3.15%
71 | Cc1cccc2nc(-c3cccc(-c4ccc(CN5CCN(CCO)CC5)cc4)c3)[nH]c12 | 2.28% | 0.97% | -0.97%
72 | CCNc1cc(C(=O)N[C@@H](Cc2ccccc2)[C@H](O)CNC(CC)c2cccc(Cl)c2)cc(N2CCCC2=O)c1 (stereo partly specified) | 3.51% | -0.75% | 3.68%
